The target in experiment [1] is T1, Ephrin type-A receptor 3 (Homo sapiens) (UniProt P29320).
T1 sequence (whole entry): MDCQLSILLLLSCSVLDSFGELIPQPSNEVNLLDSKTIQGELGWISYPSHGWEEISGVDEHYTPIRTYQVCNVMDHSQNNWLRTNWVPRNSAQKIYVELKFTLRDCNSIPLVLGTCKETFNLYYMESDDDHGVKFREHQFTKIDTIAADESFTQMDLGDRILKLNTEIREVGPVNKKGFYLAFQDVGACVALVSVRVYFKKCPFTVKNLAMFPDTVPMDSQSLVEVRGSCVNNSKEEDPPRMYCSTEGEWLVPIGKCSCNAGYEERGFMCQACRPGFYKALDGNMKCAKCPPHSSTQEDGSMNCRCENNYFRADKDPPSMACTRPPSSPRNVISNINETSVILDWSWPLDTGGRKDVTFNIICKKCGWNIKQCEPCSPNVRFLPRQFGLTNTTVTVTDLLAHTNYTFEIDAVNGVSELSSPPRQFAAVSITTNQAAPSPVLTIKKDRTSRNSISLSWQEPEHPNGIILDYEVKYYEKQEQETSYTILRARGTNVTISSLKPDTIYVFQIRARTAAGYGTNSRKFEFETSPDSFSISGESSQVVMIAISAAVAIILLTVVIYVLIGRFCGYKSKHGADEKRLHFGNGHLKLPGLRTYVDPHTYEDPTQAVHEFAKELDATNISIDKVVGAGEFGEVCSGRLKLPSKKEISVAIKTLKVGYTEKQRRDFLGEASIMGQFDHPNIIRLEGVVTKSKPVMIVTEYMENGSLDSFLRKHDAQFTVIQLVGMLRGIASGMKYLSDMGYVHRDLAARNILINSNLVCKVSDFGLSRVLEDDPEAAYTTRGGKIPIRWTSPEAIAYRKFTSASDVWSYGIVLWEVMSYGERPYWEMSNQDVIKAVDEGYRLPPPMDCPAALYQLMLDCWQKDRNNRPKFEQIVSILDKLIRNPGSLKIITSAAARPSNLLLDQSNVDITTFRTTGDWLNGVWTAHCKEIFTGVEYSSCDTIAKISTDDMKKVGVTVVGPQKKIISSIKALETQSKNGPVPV
The following applies: at 10 µM.

Experiment [2] concerns the target Ephrin type-A receptor 4 (Homo sapiens) (UniProt P54764). As to conditions: at 10 µM.
Experiment [3] addresses Ephrin type-A receptor 5 (Homo sapiens) (UniProt P54756). The following applies: at 1 µM.
For experiment [4] the target is unchanged. As to conditions: at 10 µM.
Experiment [5] concerns the target Ephrin type-A receptor 7 (Homo sapiens) (UniProt Q15375). As to conditions: at 1 µM.
Experiment [6] shares this target. The following applies: at 10 µM.
The target in experiment [7] is T2, Ephrin type-A receptor 8 (Homo sapiens) (UniProt P29322).
T2 sequence (whole entry): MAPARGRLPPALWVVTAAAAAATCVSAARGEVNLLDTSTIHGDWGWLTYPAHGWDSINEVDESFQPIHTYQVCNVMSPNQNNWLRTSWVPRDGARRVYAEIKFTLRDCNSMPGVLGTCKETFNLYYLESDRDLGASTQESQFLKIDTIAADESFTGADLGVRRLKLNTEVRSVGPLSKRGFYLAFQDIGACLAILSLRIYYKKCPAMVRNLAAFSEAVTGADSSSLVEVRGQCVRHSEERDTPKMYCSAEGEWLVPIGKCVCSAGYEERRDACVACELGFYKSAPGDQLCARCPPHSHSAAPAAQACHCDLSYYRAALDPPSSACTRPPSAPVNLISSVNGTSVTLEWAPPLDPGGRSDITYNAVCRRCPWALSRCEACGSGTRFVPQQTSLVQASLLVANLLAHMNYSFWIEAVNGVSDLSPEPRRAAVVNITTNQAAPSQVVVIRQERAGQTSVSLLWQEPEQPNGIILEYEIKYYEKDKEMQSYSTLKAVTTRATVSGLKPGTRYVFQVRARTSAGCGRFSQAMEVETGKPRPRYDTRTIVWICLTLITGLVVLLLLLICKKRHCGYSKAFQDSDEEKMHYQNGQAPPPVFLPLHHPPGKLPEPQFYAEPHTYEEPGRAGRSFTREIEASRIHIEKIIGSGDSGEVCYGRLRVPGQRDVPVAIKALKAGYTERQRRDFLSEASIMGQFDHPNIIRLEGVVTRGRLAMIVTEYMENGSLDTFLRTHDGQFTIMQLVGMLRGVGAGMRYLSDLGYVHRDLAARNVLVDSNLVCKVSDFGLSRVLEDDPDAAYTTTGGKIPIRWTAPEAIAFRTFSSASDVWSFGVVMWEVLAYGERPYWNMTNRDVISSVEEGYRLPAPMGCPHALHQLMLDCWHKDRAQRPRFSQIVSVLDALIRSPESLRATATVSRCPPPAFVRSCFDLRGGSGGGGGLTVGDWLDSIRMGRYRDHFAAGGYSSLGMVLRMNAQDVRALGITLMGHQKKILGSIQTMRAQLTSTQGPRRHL
As to conditions: at 1 µM.

Experiment [8] addresses T2, Ephrin type-A receptor 8 (Homo sapiens). The following applies: at 10 µM.
For experiment [9], the target named is T3, Ephrin type-B receptor 1 (Homo sapiens) (UniProt P54762).
T3 sequence (whole entry): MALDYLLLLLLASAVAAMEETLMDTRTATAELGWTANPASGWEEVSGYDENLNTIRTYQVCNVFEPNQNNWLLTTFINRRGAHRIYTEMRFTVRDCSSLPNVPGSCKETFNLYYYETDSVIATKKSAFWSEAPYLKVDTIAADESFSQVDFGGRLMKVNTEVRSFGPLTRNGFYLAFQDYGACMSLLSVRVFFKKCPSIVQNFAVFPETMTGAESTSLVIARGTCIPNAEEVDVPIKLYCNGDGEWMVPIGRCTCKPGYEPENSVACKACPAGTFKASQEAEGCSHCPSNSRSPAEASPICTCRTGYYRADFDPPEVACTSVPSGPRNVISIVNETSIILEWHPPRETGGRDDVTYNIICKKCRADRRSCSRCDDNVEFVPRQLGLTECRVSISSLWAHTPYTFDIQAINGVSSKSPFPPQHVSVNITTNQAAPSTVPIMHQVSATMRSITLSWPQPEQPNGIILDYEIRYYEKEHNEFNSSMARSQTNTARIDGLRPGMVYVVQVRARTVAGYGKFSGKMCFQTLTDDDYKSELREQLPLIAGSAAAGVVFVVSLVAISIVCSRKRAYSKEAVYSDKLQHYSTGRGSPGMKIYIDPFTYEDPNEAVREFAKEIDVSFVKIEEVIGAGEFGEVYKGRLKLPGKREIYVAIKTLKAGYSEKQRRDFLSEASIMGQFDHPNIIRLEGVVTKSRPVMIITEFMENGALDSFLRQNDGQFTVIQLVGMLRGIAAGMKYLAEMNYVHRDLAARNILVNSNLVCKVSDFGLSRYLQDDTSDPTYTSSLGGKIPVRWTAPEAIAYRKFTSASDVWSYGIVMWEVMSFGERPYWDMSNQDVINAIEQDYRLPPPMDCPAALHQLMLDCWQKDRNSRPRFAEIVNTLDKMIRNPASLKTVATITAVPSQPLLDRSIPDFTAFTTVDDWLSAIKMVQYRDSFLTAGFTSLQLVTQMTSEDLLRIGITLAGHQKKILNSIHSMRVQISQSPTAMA
As to conditions: at 10 µM.

Sequence of Ephrin type-A receptor 7 (Homo sapiens) (Q15375 28-998 limits assumed): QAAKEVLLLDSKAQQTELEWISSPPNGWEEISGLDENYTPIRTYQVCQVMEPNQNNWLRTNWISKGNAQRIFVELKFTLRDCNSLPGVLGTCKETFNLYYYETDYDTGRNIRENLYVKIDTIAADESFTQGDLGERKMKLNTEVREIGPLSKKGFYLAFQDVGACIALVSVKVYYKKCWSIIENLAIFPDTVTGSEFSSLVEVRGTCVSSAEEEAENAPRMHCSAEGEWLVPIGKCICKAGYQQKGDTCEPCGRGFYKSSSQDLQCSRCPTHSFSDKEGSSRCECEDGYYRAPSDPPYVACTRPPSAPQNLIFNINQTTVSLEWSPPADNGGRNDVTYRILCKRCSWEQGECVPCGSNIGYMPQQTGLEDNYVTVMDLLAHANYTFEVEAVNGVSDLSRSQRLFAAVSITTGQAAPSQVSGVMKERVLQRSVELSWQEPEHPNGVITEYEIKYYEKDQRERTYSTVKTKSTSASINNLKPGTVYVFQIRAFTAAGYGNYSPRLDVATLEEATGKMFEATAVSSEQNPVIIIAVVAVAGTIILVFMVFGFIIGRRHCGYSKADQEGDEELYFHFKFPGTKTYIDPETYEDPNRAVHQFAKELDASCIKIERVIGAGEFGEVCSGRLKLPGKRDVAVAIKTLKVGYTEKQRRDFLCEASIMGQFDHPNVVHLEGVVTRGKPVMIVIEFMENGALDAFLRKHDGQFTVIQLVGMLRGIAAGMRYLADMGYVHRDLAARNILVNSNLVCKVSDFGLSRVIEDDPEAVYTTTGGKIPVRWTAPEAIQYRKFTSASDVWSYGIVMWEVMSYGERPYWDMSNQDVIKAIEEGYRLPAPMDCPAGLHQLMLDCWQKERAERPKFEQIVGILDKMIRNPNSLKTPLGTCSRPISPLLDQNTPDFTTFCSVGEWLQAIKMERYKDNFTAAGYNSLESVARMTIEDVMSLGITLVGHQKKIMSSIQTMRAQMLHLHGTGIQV
Sequence of Ephrin type-A receptor 5 (Homo sapiens) (P54756 whole entry): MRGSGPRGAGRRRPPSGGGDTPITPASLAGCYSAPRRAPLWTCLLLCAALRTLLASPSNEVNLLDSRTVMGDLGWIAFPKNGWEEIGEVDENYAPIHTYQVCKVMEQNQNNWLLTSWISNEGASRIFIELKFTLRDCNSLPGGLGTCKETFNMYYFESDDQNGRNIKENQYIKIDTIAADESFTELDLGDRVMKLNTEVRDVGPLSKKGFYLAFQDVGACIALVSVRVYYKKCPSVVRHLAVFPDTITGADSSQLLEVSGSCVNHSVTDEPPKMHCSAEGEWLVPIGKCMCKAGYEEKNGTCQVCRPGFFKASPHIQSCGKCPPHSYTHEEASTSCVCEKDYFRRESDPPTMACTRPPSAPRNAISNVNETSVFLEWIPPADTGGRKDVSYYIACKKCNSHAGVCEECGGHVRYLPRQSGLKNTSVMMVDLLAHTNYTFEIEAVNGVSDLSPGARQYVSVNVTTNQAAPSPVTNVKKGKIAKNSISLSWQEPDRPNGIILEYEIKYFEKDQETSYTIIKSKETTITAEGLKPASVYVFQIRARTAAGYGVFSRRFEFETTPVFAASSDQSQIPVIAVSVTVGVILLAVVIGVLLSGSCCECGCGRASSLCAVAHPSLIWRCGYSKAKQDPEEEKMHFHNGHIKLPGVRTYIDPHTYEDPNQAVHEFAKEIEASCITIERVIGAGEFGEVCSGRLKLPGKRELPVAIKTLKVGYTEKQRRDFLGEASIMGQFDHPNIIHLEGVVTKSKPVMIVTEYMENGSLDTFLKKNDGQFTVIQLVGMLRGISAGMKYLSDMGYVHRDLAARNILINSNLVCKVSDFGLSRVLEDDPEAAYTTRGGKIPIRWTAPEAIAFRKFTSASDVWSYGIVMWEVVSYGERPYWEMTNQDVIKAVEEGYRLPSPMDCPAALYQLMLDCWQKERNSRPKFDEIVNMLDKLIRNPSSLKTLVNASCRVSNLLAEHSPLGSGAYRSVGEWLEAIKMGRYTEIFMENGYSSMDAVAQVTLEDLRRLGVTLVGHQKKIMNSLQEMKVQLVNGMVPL
Sequence of Ephrin type-A receptor 4 (Homo sapiens) (P54764 whole entry): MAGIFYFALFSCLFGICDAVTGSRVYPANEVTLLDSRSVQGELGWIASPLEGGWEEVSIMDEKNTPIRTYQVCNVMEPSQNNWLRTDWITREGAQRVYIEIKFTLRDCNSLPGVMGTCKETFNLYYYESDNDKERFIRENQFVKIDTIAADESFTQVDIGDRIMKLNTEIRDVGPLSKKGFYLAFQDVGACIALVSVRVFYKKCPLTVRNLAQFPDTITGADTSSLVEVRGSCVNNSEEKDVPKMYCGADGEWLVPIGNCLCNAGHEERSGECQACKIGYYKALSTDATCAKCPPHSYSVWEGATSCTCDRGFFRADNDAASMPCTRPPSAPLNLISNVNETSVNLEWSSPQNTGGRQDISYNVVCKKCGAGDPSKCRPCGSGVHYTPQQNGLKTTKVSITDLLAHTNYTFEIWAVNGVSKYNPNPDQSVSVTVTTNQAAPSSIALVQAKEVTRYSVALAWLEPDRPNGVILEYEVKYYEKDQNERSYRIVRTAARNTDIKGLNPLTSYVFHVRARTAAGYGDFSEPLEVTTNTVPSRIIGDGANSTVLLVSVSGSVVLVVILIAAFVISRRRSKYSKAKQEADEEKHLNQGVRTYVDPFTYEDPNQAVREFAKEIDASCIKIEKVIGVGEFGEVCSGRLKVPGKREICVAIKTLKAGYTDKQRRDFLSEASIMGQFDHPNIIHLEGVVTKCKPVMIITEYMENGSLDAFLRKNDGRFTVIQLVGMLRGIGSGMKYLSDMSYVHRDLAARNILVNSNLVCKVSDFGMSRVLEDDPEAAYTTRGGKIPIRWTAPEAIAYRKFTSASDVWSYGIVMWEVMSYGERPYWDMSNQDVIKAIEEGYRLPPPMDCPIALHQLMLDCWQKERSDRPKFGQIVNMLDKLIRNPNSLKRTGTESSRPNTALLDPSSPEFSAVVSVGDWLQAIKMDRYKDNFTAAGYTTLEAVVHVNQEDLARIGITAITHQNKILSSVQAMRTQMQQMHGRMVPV

For `CN(C)CCCn1cc(C2=C(c3c[nH]c4ccccc34)C(=O)NC2=O)c2ccccc21`, the residual activity in experiment [1] worked out at 82%; in experiment [2], 82%; in experiment [3], 123%; in [4] it was 103%; in experiment [5], 108%; in experiment [6] it was 87%. For the same molecule, the residual activity in experiment [7] is 120%; in experiment [8], 106%; in experiment [9], 59%.

The values above are taken from ChEMBL document CHEMBL2218924, “A broad activity screen in support of a chemogenomic map for kinase signalling research and drug discovery” (Biochem J, 2013).
